Data on 32 sequences can be found in article PMC12820563, “FoxP3 forms a head-to-head dimer in vivo and stabilizes its multimerization on adjacent microsatellites”.

In all, about 16,000 sequences were measured (“rpm ratio (pull-down/input)”: median about 0.5, highest 2% from about 5.5 on). Only a selection was taken, and the highest values are over-represented in it overall.

For this experiment, the target named is T1, MBP-FoxP3dN (Mus musculus, UniProt Q99JB6 188-423).
T1 sequence: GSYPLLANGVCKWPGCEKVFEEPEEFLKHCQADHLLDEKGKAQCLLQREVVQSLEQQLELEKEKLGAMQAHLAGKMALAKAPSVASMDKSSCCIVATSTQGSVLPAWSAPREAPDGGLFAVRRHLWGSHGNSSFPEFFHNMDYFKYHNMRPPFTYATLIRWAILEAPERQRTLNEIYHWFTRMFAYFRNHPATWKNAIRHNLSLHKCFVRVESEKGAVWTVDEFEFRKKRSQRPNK
Put plainly: PD-seq (MBP pull-down with sequencing); 20 mM Tris-HCl pH 7.5, 100 mM NaCl, 1.5 mM MgCl2, 0.4 uM protein, 0.1 uM dsDNA library, 30 min, room temperature, amylose pull-down; high values mean tight binding. The note with it: protein: recombinant; tags: His6-MBP; chain copies: 2; dsDNA, one strand shown. The gist of the method:
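E. coli-expressed mouse FoxP3 or FoxP1 fragment, N-terminus removed and tagged with His6-MBP, was used at 0.4 µM against 0.1 µM of a Klenow-filled degenerate double-stranded DNA library. After 30 min at room temperature in Tris pH 7.5 buffer with NaCl and MgCl2, complexes were pulled down on amylose resin and washed three times. Binding is pull-down over input reads-per-million enrichment from pooled replicates of the proteinase K-released, PCR-barcoded, Illumina-sequenced DNA.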
“GATGATTGTTCTCCCAGCTGATGAATTTGGCGACTCGAGTAAACAAATTTTCCTAATCTTTCTGTTCAAGCGCCATCTAC”: the binding signal is 1.79 RPM ratio (pull-down/input). For “GATGATTGTTCTCCCAGCTGATGAATTTTATGTGTCGAGTAAACAAATTTTCCTAATCTTTCTGTTCAAGCGCCATCTAC”, the binding signal was 2.49 RPM ratio (pull-down/input). In the case of “GATGATTGTTCTCCCAGCTGATGAATTGTATGTTTCGAGTAAACAAATTTTCCTAATCTTTCTGTTCAAGCGCCATCTAC” it was 3.89 RPM ratio (pull-down/input). Regarding “GATGATTGTTCTCCCAGCTGATGAATTTTGCCTGTCGAGTAAACAAATTTTCCTAATCTTTCTGTTCAAGCGCCATCTAC”, the binding signal was 5.62 RPM ratio (pull-down/input).

As to “GATGATTGTTCTCCCAGCTGATGAATTAGTTTTTTCGAGTAAACAAATTTTCCTAATCTTTCTGTTCAAGCGCCATCTAC”, the binding signal was 3.9 RPM ratio (pull-down/input).

On to “GATGATTGTTCTCCCAGCTGATGAATTGTTGTCCTCGAGTAAACAAATTTTCCTAATCTTTCTGTTCAAGCGCCATCTAC”, for which the binding signal was 5.63 RPM ratio (pull-down/input). The result for “GATGATTGTTCTCCCAGCTGATGAATTCTTTGGCTCGAGTAAACAAATTTTCCTAATCTTTCTGTTCAAGCGCCATCTAC” reads 0.217 RPM ratio (pull-down/input); that for “GATGATTGTTCTCCCAGCTGATGAATTCTTTGTATCGAGTAAACAAATTTTCCTAATCTTTCTGTTCAAGCGCCATCTAC”, 0.57 RPM ratio (pull-down/input); that for “GATGATTGTTCTCCCAGCTGATGAATTAATGCATTCGAGTAAACAAATTTTCCTAATCTTTCTGTTCAAGCGCCATCTAC”, 6.89 RPM ratio (pull-down/input). As to “GATGATTGTTCTCCCAGCTGATGAATTTATTGTGTCGAGTAAACAAATTTTCCTAATCTTTCTGTTCAAGCGCCATCTAC”, the binding signal is 6.95 RPM ratio (pull-down/input).

For “GATGATTGTTCTCCCAGCTGATGAATTCAGCGCCTCGAGTAAACAAATTTTCCTAATCTTTCTGTTCAAGCGCCATCTAC”, the binding signal is 1.17 RPM ratio (pull-down/input). The result for “GATGATTGTTCTCCCAGCTGATGAATTTTGGCTCTCGAGTAAACAAATTTTCCTAATCTTTCTGTTCAAGCGCCATCTAC” reads 0.475 RPM ratio (pull-down/input).

Take “GATGATTGTTCTCCCAGCTGATGAATTTAGCTACTCGAGTAAACAAATTTTCCTAATCTTTCTGTTCAAGCGCCATCTAC”: the binding signal is 1.83 RPM ratio (pull-down/input).

Consider “GATGATTGTTCTCCCAGCTGATGAATTTAGACCGTCGAGTAAACAAATTTTCCTAATCTTTCTGTTCAAGCGCCATCTAC”, for which the binding signal is 0.5 RPM ratio (pull-down/input). Take “GATGATTGTTCTCCCAGCTGATGAATTGTTCGCCTCGAGTAAACAAATTTTCCTAATCTTTCTGTTCAAGCGCCATCTAC”: the binding signal was 0.653 RPM ratio (pull-down/input). Consider “GATGATTGTTCTCCCAGCTGATGAATTGAAAACATCGAGTAAACAAATTTTCCTAATCTTTCTGTTCAAGCGCCATCTAC”, for which the binding signal is 1.27 RPM ratio (pull-down/input). In the case of “GATGATTGTTCTCCCAGCTGATGAATTGTAATACTCGAGTAAACAAATTTTCCTAATCTTTCTGTTCAAGCGCCATCTAC” it was 0.756 RPM ratio (pull-down/input). In the case of “GATGATTGTTCTCCCAGCTGATGAATTATCAGAGTCGAGTAAACAAATTTTCCTAATCTTTCTGTTCAAGCGCCATCTAC” it was 0.249 RPM ratio (pull-down/input). In the case of “GATGATTGTTCTCCCAGCTGATGAATTTACGTCGTCGAGTAAACAAATTTTCCTAATCTTTCTGTTCAAGCGCCATCTAC” it was 0.839 RPM ratio (pull-down/input). Consider “GATGATTGTTCTCCCAGCTGATGAATTAGGCCTCTCGAGTAAACAAATTTTCCTAATCTTTCTGTTCAAGCGCCATCTAC”, for which the binding signal is 5.5 RPM ratio (pull-down/input). In the case of “GATGATTGTTCTCCCAGCTGATGAATTGCCTCCATCGAGTAAACAAATTTTCCTAATCTTTCTGTTCAAGCGCCATCTAC” it was 1.28 RPM ratio (pull-down/input); in that of “GATGATTGTTCTCCCAGCTGATGAATTATTGCGATCGAGTAAACAAATTTTCCTAATCTTTCTGTTCAAGCGCCATCTAC”, 1.08 RPM ratio (pull-down/input); in that of “GATGATTGTTCTCCCAGCTGATGAATTTTTTGACTCGAGTAAACAAATTTTCCTAATCTTTCTGTTCAAGCGCCATCTAC”, 0.273 RPM ratio (pull-down/input). In the case of “GATGATTGTTCTCCCAGCTGATGAATTATTCCGATCGAGTAAACAAATTTTCCTAATCTTTCTGTTCAAGCGCCATCTAC”, the binding signal is 0.214 RPM ratio (pull-down/input).

In the case of “GATGATTGTTCTCCCAGCTGATGAATTACCATAATCGAGTAAACAAATTTTCCTAATCTTTCTGTTCAAGCGCCATCTAC”, the binding signal is 0.448 RPM ratio (pull-down/input). In the case of “GATGATTGTTCTCCCAGCTGATGAATTGTATATCTCGAGTAAACAAATTTTCCTAATCTTTCTGTTCAAGCGCCATCTAC” it was 3.03 RPM ratio (pull-down/input). Take “GATGATTGTTCTCCCAGCTGATGAATTGTTTTATTCGAGTAAACAAATTTTCCTAATCTTTCTGTTCAAGCGCCATCTAC”: the binding signal was 1.66 RPM ratio (pull-down/input). For the sequence “GATGATTGTTCTCCCAGCTGATGAATTTCGCAATTCGAGTAAACAAATTTTCCTAATCTTTCTGTTCAAGCGCCATCTAC”, the binding signal was 4.55 RPM ratio (pull-down/input). In the case of “GATGATTGTTCTCCCAGCTGATGAATTACGAAAGTCGAGTAAACAAATTTTCCTAATCTTTCTGTTCAAGCGCCATCTAC” it was 0.214 RPM ratio (pull-down/input); in that of “GATGATTGTTCTCCCAGCTGATGAATTGACACTCTCGAGTAAACAAATTTTCCTAATCTTTCTGTTCAAGCGCCATCTAC”, 0.6 RPM ratio (pull-down/input); in that of “GATGATTGTTCTCCCAGCTGATGAATTGCTAAAATCGAGTAAACAAATTTTCCTAATCTTTCTGTTCAAGCGCCATCTAC”, 0.394 RPM ratio (pull-down/input). In the case of “GATGATTGTTCTCCCAGCTGATGAATTTTTTTAGTCGAGTAAACAAATTTTCCTAATCTTTCTGTTCAAGCGCCATCTAC” it was 0.273 RPM ratio (pull-down/input).
